# p53null 39C tox: kills p53 null cells at the nonpermissive temperature; H1299 p53-null (neo) cells, 39C, ATPlite viability, 24 h; Potency, µM (titrated, usually from 46.1 µM), actives largely listed as cytotoxic; hit rate 0.97% among 55,000; note: nearly all actives have a fitted effect of over 50% in size
#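 Concentration-response (up to 46 uM) was run for 24 h at the nonpermissive 39C on H1299-p53A138V or H1299-neo cells. ATP content was measured with ATPlite luminescence. AC50 values were Hill-modeled after normalizing between DMSO and 100 uM tamoxifen killing.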
# S16 viability: S16 Schwann cell cytotoxicity. S16 Pmp22-F2sN Schwann cells viability, CellTiter-Glo, 24 h. hit rate 0.48% among 43,000. AID 1508642. Potency, µM (highest dose often 57.5 µM), most hits filed as cytotoxic; note: nearly all actives have a fitted effect of over 65% in size
#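 Used to flag compounds lowering reporter output through toxicity, this quantitative HTS measures ATP-based CellTiter-Glo luminescence in S16 Pmp22-F2sN Schwann cells after 24 h compound exposure at 37C.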
# p53null 32C tox: selectivity test: cytotoxicity in p53 null cells, permissive temperature. H1299-neo p53 null cells, ATP luminescence, 24 h, 32C. Potency, µM (titrated, usually from 46.1 µM), most hits filed as cytotoxic. hit rate 0.62% among 55,000. AID 903; note: nearly all actives have a fitted effect of over 55% in size
#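 We seeded p53-null H1299-neo cells, incubated them overnight at 37C, and added compounds across a range up to 46 uM. After 24 hours at 32C, ATP reagent was applied for 20 min at room temperature and luminescence recorded.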
# PMP22 txn: PMP22 gene transcription modulation; AID 1508649; hit rate 2% among 43,000; Potency, µM (doses to about 57.5 µM), actives largely listed as inhibitors; S16 Pmp22-F2sN Schwann cells, FLuc/NLuc coincidence luminescence, 24 h; active = clear falling dose curves in both reporters; inconclusive = both reporters move, but less clearly or upward; inactive = either reporter flat; the % is the NLuc reporter signal
#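 Transcriptional readout in edited S16(c9) cells: two luciferases reported from the Pmp22 locus, measured in turn after 24 h compound incubation.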
# pS6 MEF inh: reduces mTORC1 signaling in Tsc2 and p53 null MEF cells | hit rate 0.78% among 44,000 | Potency, µM (titrated, usually from 38.3 µM), most hits filed as inhibitors | Tsc2-/- p53-/- MEF, phospho-rpS6 immunofluorescence/PI, 24 h; note: nearly all actives have a fitted effect of over 50% in size
#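 Plate MEFs (Tsc2-/-, p53-/-, empty vector) in DMEM/10% FBS; after 24 h add compound, incubate 24 h at 37 degree Celsius; fix in PFA/TX-100, block, stain phospho-rpS6 and 10 uM PI; scan at 488 nm; report % positive cells.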
# GALC G270D up: enhancers of human galactocerebrosidase G270D mutant activity in cells; Potency, µM (titrated, usually from 57.5 µM), most hits filed as activators; 145M-Twi-hGALC-G270D cells (Twitcher mouse brain line with human GALC G270D), HMU-beta-Gal fluorescence, 48 h; AID 1159614; hit rate 0.1% among 45,000; note: nearly all actives have a fitted effect of over 65% in size
# Target sequence (P54803 whole entry G286D): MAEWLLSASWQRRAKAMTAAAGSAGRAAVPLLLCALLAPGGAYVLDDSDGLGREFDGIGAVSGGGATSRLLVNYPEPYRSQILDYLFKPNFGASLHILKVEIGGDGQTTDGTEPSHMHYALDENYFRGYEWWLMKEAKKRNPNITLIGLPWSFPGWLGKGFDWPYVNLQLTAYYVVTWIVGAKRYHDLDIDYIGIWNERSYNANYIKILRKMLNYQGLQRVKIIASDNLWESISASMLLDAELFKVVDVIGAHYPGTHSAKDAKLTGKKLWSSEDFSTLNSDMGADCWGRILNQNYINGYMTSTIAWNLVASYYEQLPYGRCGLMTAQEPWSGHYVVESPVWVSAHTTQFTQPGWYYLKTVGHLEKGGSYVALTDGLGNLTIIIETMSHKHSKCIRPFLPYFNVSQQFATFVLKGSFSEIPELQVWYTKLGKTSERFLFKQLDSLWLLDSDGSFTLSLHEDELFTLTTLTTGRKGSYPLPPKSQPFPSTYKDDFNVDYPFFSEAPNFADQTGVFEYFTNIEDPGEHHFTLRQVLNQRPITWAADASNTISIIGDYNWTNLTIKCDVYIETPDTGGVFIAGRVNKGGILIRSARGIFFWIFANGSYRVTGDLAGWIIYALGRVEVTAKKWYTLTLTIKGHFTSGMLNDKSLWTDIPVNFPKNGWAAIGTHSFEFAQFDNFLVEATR
#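 Fluorogenic HMU-b-Gal hydrolysis (0.1 mM final, pH 5.2 citrate-phosphate with 1 mg/mL sodium taurocholate; carbonate stop buffer) measures mutant GALC activity after compound treatment of live 145M-Twi Twitcher brain cells stably carrying human GALC-G270D, with wild-type GALC line alongside; activation sought.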
# NLuc sat counter: inhibits NanoLuc at saturating substrate, PMP22 counter-screen; shares compounds with PMP22 txn; Secreted NLuc enzyme (filtered S16 cell medium), Nano-Glo luminescence; Potency, µM (titrated, usually from 57.5 µM), hits mostly inhibitors; hit rate 4% among 690
# NLuc Km counter: NanoLuc inhibition at Km substrate, PMP22 artifact check | shares compounds with PMP22 txn | secreted NLuc enzyme, coelenterazine luminescence, Km conditions | Potency, µM (titrated, usually from 57.5 µM), actives largely listed as inhibitors | hit rate 5% among 690
# FLuc counter: inhibits firefly luciferase, PMP22 counter-screen; Potency, µM (doses to about 57.5 µM), hits mostly inhibitors; purified P. pyralis FLuc, luminescence, 10 min; AID 1508640; shares compounds with PMP22 txn; 690 tested, under 10 active
# S16 F2sN tox cnf: confirmation of cytotoxicity in S16 Pmp22-F2sN Schwann cells (luciferase reporters placed in the Pmp22 gene) | Potency, µM (titrated, usually from 57.5 µM), hits mostly cytotoxic | AID 1508641 | S16 Schwann cells viability, CellTiter-Glo ATP luminescence, 24 h | hit rate 7% among 690 | shares compounds with PMP22 txn
# PMP22 txn cnf: PMP22 transcription modulation, confirmatory. Potency, µM (top dose mostly 57.5 µM), most hits filed as inhibitors. S16 Schwann cells Pmp22-F2sN, dual luciferase, 24 h. AID 1508646. shares compounds with PMP22 txn. hit rate 22% among 690; active = clear falling dose curves in both reporters; inconclusive = both reporters move, but less clearly or upward; inactive = either reporter flat; the % is the FLuc reporter signal
# Numbers stand for hits; – = inactive; ? = inconclusive; · = no result given; [ ] = dose if it differs, or a comment. An excerpt weighted towards active compounds, which were near 3% of everything screened. Unless noted, calls come from the whole dose curve; as a rule, active = well fitted curve in the direction sought with a large enough effect; inconclusive = small, poorly fitted or top-dose-only effect, or another doubt; inactive = no such curve, though single readings can be large; an effect the other way counts as inactive or inconclusive.
SMILES,p53null 39C tox,S16 viability,p53null 32C tox,PMP22 txn,pS6 MEF inh,GALC G270D up,NLuc sat counter,NLuc Km counter,FLuc counter,S16 F2sN tox cnf,PMP22 txn cnf
Cc1ccc2c(c1)C(=O)C(=O)N2Cc1ccc(OCCC(C)C)cc1,?,–,–,4.59µM,–,–,–,–,–,–,11.5µM
Fc1ccc(F)c(Nc2c3c(nc4ccc(Cl)cc24)CCC3)c1,–,–,–,18.9µM,–,–,?,?,–,–,–
CCN1C(=O)c2ccccc2S(=O)c2ccc(C(=O)N3CCN(c4cccc(Cl)c4)CC3)cc21 (stereo not drawn),–,–,–,17.9µM,–,–,3.85µM,3.43µM,–,–,?
Cc1ccc(NC(=O)CSc2nc(-c3ccco3)cc(C(F)(F)F)n2)cc1,–,–,–,2.15µM,?,–,–,–,–,–,–
COc1ccccc1Nc1cc(C(=O)NC2CCCC2)c2ccccc2n1,–,–,–,–,–,–,·,·,·,·,·
O=C(NC1CCN(Cc2ccccc2)CC1)c1ccc(Cn2c(=O)c3ccccc3n(Cc3ccc(Cl)cc3)c2=O)cc1,–,–,–,12.1µM,–,–,–,–,–,12.2µM,10.9µM
COc1ccc(NC(=O)c2cc3c(s2)-c2c(C)cccc2OC3)cc1Cl,–,28.2µM,–,15.8µM,–,–,–,–,–,?,?
COc1ccc(Cl)cc1NC(=O)Cn1c(=O)n(-c2ccc(C)cc2)c(=O)c2ccc(C(=O)NCc3ccccc3Cl)cc21,?,–,–,10µM,–,–,–,–,–,31µM,11µM
CC(=O)c1ccc(S(=O)(=O)Nc2ccc(-c3ccc(N4CCCCCC4)nn3)cc2)cc1,?,·,–,·,–,·,·,·,·,·,·
Cc1ccc(C)c(Nc2nn3c(=O)c4ccc(C(=O)NCc5cccs5)cc4nc3s2)c1,–,?,?,13.4µM,?,–,–,?,–,?,?
COc1ccc(C)cc1Nc1c2c(nc3ccccc13)CCC2,15.8µM,–,–,11.3µM,?,–,?,–,–,–,?
O=S(=O)(NCCc1csc2nc(-c3ccc(Cl)cc3)nn12)c1ccc(Oc2ccccc2)cc1,–,–,–,12.6µM,–,–,–,–,–,–,?
CC(=O)Nc1ccc(S(=O)(=O)NCCc2csc3nc(-c4ccc(Cl)cc4)nn23)cc1,–,?,–,?,–,–,·,·,·,·,·
Cc1ccc(CNC(=O)CCS(=O)(=O)c2cc(Br)cc3c2N(C(=O)C2CC2)CC3)cc1,–,–,–,–,–,–,·,·,·,·,·
Cc1ccc(CNC(=O)c2ccc(Cn3c(=O)c4ccccc4n(CC(=O)Nc4ccc(C)cc4C)c3=O)cc2)cc1,?,–,–,14µM,–,–,–,–,–,?,?
Cc1ccc(NC(=O)CSc2ncc(-c3ccccc3)[nH]2)cc1,–,–,–,?,–,–,·,·,·,·,·
Cc1nnc(SCC(=O)NCc2cccc(F)c2)c2nn(-c3ccccc3)c(C)c12,–,?,–,?,–,–,·,·,·,·,·
CCOc1ccc(NC(=O)c2cnn3c2NC(c2ccccc2)=CC3c2cccc(OC)c2OC)cc1 (stereo not drawn),–,?,–,?,–,–,·,·,·,·,·
O=c1[nH]c2ccc(NS(=O)(=O)c3ccc(F)cc3)cc2s1,–,–,–,–,–,–,·,·,·,·,·
COCC(=O)Nc1c(C(=O)Nc2ccc(C)cc2)oc2ccccc12,–,–,–,–,–,–,·,·,·,·,·
COc1ccc(CCNC(=O)c2ccc(Cn3c(=O)c4ccccc4n(Cc4cccc(Cl)c4)c3=O)cc2)cc1OC,–,–,–,?,–,–,–,–,–,–,–
Cc1c2cnn(CC(=O)NCc3ccccc3)c(=O)c2c(C)n1Cc1cccc(Cl)c1,?,–,–,12.9µM,?,–,–,–,–,–,?
CCCSc1ncc(Cl)c(C(=O)Nc2sc3c(c2C(=O)NCC)CCCC3)n1,–,–,–,5.15µM,–,–,–,–,–,–,?
CCC(=O)NCCc1sc2nc(-c3ccc(OC)cc3)nn2c1C,?,–,?,–,–,–,·,·,·,·,·
CCOc1ccccc1NC(=O)c1c(NCc2ccc(C)o2)sc2c1CCCCC2,–,–,–,13.4µM,–,–,?,?,–,–,?
SMILES,p53null 39C tox,S16 viability,p53null 32C tox,PMP22 txn,pS6 MEF inh,GALC G270D up,NLuc sat counter,NLuc Km counter,FLuc counter,S16 F2sN tox cnf,PMP22 txn cnf
CCOc1ccccc1CNC(=O)CCn1c(=O)c2cccn2c2ccc(F)cc21,–,–,–,14.1µM,?,–,–,–,–,–,?
O=C(CSc1nc2c(sc3ccccc32)c(=O)n1CCCC(=O)NC1CCCC1)Nc1ccc(F)cc1,–,?,–,?,–,–,–,–,–,–,10.9µM
CCCN(CCC)CCCNC(=O)Cn1ncc2c3ccccc3n(Cc3ccccc3F)c2c1=O,–,?,–,?,–,–,·,·,·,·,·
O=C(Cn1ncc2c([nH]c3ccccc32)c1=O)Nc1cccc(C(F)(F)F)c1,–,–,–,20µM,–,–,–,–,–,–,–
CCOC(=O)COc1ccc(C)cc1C(=O)c1ccn2nc(-c3ccc(F)cc3)cc2n1,·,–,·,17.9µM,–,–,–,?,–,–,?
Cc1ccccc1OCC(=O)Nc1ccc2[nH]c(=O)sc2c1,–,–,–,?,–,–,·,·,·,·,·
CCSc1ncc(Cl)c(C(=O)Nc2ccc(S(=O)(=O)N(C)c3ccccc3)cc2)n1,–,–,–,?,–,–,·,·,·,·,·
COc1cc(C(=O)Nc2ccc3nc4n(c(=O)c3c2)CCCCC4)cc(OC)c1OC,?,?,–,–,–,–,·,·,·,·,·
Cc1cc(C(=O)N2CCN(c3cc(Cl)ccc3C)CC2)c2c(C)nn(-c3ccccc3)c2n1,–,–,–,–,–,–,·,·,·,·,·
COc1ccc(-n2c(/C=C/c3cc(OC)c(OC)cc3OC)nc3cc4ccccc4cc3c2=O)cc1Cl,–,–,–,–,?,–,·,·,·,·,·
CCCSc1nc2sc3c(c2c(=O)n1-c1ccc(C)cc1)CCCC3,–,–,–,–,–,–,·,·,·,·,·

# Screens (PubChem)
